L3MBTL1 inh – blocks human L3MBTL1; 0.66% of 230,000 active; Q9Y468; AlphaScreen L3MBTL1–H3K9me1 peptide binding; Potency, µM (series often up to 57.1 µM), for the others: top-dose activity, negative = inhibition, actives largely listed as inhibitors; further: nearly all actives have a fitted effect of over 60% in size
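L3MBTL1 50 nM + b-AHA-H3(1-15)K9me1 75 nM, 30 min RT; compound added, 30 min RT; streptavidin donor/Ni-chelate acceptor beads 10 ug/mL each final, 30 min RT dark; AlphaScreen read.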
APE1 inh – APE1 (human) endonuclease inhibition; Potency, µM (series often up to 65.8 µM), without a hit: top-dose activity change, negative = inhibition, usual class: inhibitors; P27695; recombinant APE1, TAMRA/BHQ-2 abasic DNA cleavage fluorescence; 0.35% of 350,000 active; AID 2517;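 further: plate controls were vehicle for no effect and reference inhibitor for full effect; nearly all actives have a fitted effect of over 55% in size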
Target sequence (P27695 whole entry, looked up): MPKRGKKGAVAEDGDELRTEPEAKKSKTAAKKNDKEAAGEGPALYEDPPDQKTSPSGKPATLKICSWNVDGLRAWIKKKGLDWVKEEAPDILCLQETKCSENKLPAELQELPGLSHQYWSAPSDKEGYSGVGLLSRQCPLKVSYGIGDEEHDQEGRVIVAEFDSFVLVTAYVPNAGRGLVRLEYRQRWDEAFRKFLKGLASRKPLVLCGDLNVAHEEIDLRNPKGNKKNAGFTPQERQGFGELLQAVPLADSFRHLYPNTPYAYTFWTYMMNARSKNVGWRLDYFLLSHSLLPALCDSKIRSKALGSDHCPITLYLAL
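APE1 at 0.75 nM preincubated 15 min at room temperature with compound. Reaction then started with 50 nM double-stranded THF-abasic substrate labelled with TAMRA/BHQ-2, and 525/598 nm fluorescence read kinetically. Activity taken as third-minus-first read difference, normalized to DMSO and NSC13755 controls.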
KDM4E inh – JMJD2E (human) inhibition; 1.6% of 230,000 active; B2RXH2; JMJD2E catalytic domain, FDH-coupled NADH fluorescence (FDH is formaldehyde dehydrogenase); Potency, µM (top dose mostly 57.1 µM), without a hit: top-dose activity change, negative = inhibition, usual class: inhibitors; active means well fitted inhibition curve with a large enough effect, not every such curve was filed as active; inconclusive means small, poorly fitted or top-dose-only effect, or another doubt; inactive means no such curve, though single readings can be large or run the other way;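 further: 0% = wells with enzyme and -100% = buffer wells without enzyme; nearly all actives have a fitted effect of over 50% in size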
Target sequence (B2RXH2 1-337 limits assumed): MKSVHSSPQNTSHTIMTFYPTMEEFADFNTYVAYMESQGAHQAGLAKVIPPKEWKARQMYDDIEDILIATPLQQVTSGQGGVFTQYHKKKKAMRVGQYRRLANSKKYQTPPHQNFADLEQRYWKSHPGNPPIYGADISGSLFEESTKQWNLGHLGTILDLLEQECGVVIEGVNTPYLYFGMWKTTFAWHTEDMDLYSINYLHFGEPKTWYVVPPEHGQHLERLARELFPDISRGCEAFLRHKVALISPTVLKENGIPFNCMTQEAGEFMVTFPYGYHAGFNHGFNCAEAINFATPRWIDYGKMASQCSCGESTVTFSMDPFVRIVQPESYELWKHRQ
TDP1 inh – inhibitors of human tyrosyl-DNA phosphodiesterase TDP1; Q9NUW8; recombinant TDP1, AlphaScreen DNA substrate cleavage; Potency, µM (top dose mostly 130 µM), for inactives: at the top dose activity change, negative = inhibition, most hits filed as inhibitors; 0.28% of 350,000 active; AID 485290; further: nearly all actives have a fitted effect of over 40% in size
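Recombinant human Tdp1 (E. coli-expressed, 1 nM final) preincubated with compounds 15 min at room temperature, then 5'-biotin/3'-phosphotyrosine-FITC DNA substrate (15 nM final) added for 5 min. AlphaScreen beads (10 ug/ml final) added 10 min; cleavage lowers signal.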
BLM helicase inh – Bloom syndrome helicase (human) inhibition; P54132; recombinant BLM DNA unwinding, fluorescence dequenching; Potency, µM (highest dose often 56.1 µM), for the others: at the top dose activity change, negative = inhibition, actives largely listed as inhibitors; 0.2% of 350,000 active; AID 2528;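 further: plate controls were vehicle for no effect and no enzyme for full effect; nearly all actives have a fitted effect of over 35% in size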
RECQ1 helicase – RECQ1 (human) helicase inhibition | P46063 | RECQ1 DNA unwinding, red fluorescence kinetic read | Potency, µM (titrated, usually from 57.3 µM), inactives show at the top dose activity, negative = inhibition, usual class: inhibitors | 0.54% of 240,000 active | AID 2549;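 further: plate controls were vehicle for no effect and no enzyme for full effect; nearly all actives have a fitted effect of over 30% in size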
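50 nM RECQ1T1 preincubated 15 min with compound in Tris pH 8.0 buffer with MgCl2, DTT, Tween-20 and 2.5 ug/ml poly(dI-dC); started with 200 nM TAMRA/BHQ-2 forked duplex and 2 mM ATP. Unwinding read as fluorescence (525/598 nm), two reads 2 h apart.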
Numbers without * were called inactive; [ ] = another dose, or the depositor's remark. The full list was thinned out, with hits kept by preference. Unless noted, the call rests on the fitted dose curve; in most records, active means well fitted curve in the direction sought with a large enough effect; inconclusive means small, poorly fitted or top-dose-only effect, or another doubt; inactive means no such curve, though single readings can be large; an effect the other way counts as inactive or inconclusive. Unless noted, on the % scale 0 is the no-effect control and ±100 the full control effect; potency means the concentration at half of the fitted maximal effect.

How did C=C(C)C(=O)/C=C/c1ccc(C(F)(F)F)cc1 do in these assays?
APE1 inh: 12%; KDM4E inh: 16%; TDP1 inh: 6%; BLM helicase inh: 4%; RECQ1 helicase: -2%

How did Cc1ccc(CNC(=O)c2ccc(-n3cccc3)cc2)cc1 do in these assays?
APE1 inh: inconclusive; KDM4E inh: -10%; TDP1 inh: 13µM*; BLM helicase inh: inconclusive; RECQ1 helicase: inconclusive

How did C=C1CCN(C(CC(C)C)C(=O)NCc2ccc(OC)cc2)S(=O)(=O)c2ccccc21 (centres undefined) do in these assays?
APE1 inh: -10%; TDP1 inh: 0%; BLM helicase inh: -5%; RECQ1 helicase: -7%

What do the screens show for `CC(C)(C)n1ncc2c(=O)n(Cc3ccc(F)cc3)cnc21`?
APE1 inh: 12%

Results for Oc1cc(NCCc2cccnc2)cc2cccnc12 ?
L3MBTL1 inh: 28µM*; APE1 inh: 30%; TDP1 inh: 6%

How did O=C(N/N=C/C=C\c1ccco1)c1cccs1 do in these assays?
L3MBTL1 inh: 6.3µM*; APE1 inh: 9%; KDM4E inh: inconclusive; TDP1 inh: 1%; BLM helicase inh: 18µM*; RECQ1 helicase: -12%

Results for Cc1[nH]c2ccccc2c1C(=O)COC(=O)C1CC(=O)N(Cc2ccco2)C1 (centres undefined) ?
L3MBTL1 inh: -7%; APE1 inh: -2%; KDM4E inh: 8%; TDP1 inh: 6%; BLM helicase inh: 0%; RECQ1 helicase: -1%

Results for Cc1ccccc1C(=O)NC(CC(C)C)C(=O)OCc1cc(=O)n2cc(Br)ccc2n1 (centres undefined) ?
L3MBTL1 inh: 6%; APE1 inh: -1%; KDM4E inh: -30%; TDP1 inh: 3%; BLM helicase inh: 6%; RECQ1 helicase: -2%

How did CC(=O)c1ccccc1NC(=O)COC(=O)CCC1CCCC1 do in these assays?
L3MBTL1 inh: 59%; APE1 inh: 22%; TDP1 inh: 79µM*

What do the screens show for `COc1ccc(S(=O)(=O)NCc2cccs2)cc1`?
APE1 inh: 13µM*; KDM4E inh: -10%; TDP1 inh: 22µM*; BLM helicase inh: -30%; RECQ1 helicase: -21%

How did CCCCCC(CC)COC(=O)CC(C(=O)OCC(CC)CCCC)S(=O)(=O)O (centres undefined) do in these assays?
BLM helicase inh: -29%

What do the screens show for `CC(C)c1cc(-c2nc(-c3ccc(Cl)cc3)no2)n[nH]1`?
TDP1 inh: 0%; BLM helicase inh: -4%

What do the screens show for `Cc1ccc2cccc(NC(=O)c3ccc(-c4ccc(Br)cc4)o3)c2n1`?
TDP1 inh: 7%; BLM helicase inh: -5%

Results for Cc1ccc2c(=O)cc(C(=O)Nc3ccc(S(=O)(=O)N(C)Cc4ccccc4)cc3)oc2c1C ?
TDP1 inh: 2%; BLM helicase inh: 1%

Results for CC(=O)Nc1ccc(NC(=O)CC2Sc3ccccc3NC2=O)cc1 (centres undefined) ?
BLM helicase inh: -1%

Results for N#Cc1nc(-c2ccco2)oc1N1CCC(C(N)=O)CC1 ?
APE1 inh: 4%; KDM4E inh: 3.5µM*; TDP1 inh: -6%; BLM helicase inh: -2%; RECQ1 helicase: -6%

What do the screens show for `CCOC(=O)NC(=O)COC(=O)c1ccc(O)cc1`?
L3MBTL1 inh: 19%; APE1 inh: 1%; KDM4E inh: -3%; TDP1 inh: 0%; BLM helicase inh: 1%; RECQ1 helicase: 5%

What do the screens show for `Cc1cc(C)cc(OCC(=O)Nc2nonc2-c2ccc(Br)cc2)c1`?
TDP1 inh: 3%; BLM helicase inh: -6%

What do the screens show for `Cc1nn(-c2ccccc2)c2c1C(c1ccc(O)c(O)c1)N1C(=N2)C(Nc2ccccc2)=Nc2ccccc21` (centres undefined)?
L3MBTL1 inh: 1%; APE1 inh: -1%; KDM4E inh: 18µM*; TDP1 inh: -1%; BLM helicase inh: -14%; RECQ1 helicase: -17%

How did COC1/C=C/OC2(C)Oc3c(C)c(O)c4c(O)c(c(/C=N/N5CCN(C)CC5)c(O)c4c3C2=O)NC(=O)/C(C)=C/C=C/C(C)C(O)C(C)C(O)C(C)C(OC(C)=O)C1C (centres undefined) do in these assays?
APE1 inh: 5%; KDM4E inh: 8.9µM*; TDP1 inh: 15%; BLM helicase inh: -3%; RECQ1 helicase: inactive

What do the screens show for `COC(=O)CCC(=O)OC1(C)C(=O)C2=CN(C(CO)CO)C(c3ccc(OC)cc3)=CC2=C(Br)C1=O` (centres undefined)?
APE1 inh: -3%[12.4 µM]; KDM4E inh: 5µM*; TDP1 inh: 5%[21 µM]; BLM helicase inh: -19%[12.4 µM]; RECQ1 helicase: 10%[11.5 µM]

Results for COc1ccc(OC)c(/C=N/c2oc(-c3ccco3)c(-c3ccco3)c2C#N)c1 ?
L3MBTL1 inh: 25µM*; APE1 inh: inconclusive; KDM4E inh: inconclusive; TDP1 inh: 4%; BLM helicase inh: -4%; RECQ1 helicase: inconclusive

What do the screens show for `O=C(O)c1cccc(N=NN2CCOCC2)c1`?
L3MBTL1 inh: 2%; APE1 inh: 3%; KDM4E inh: 2%; TDP1 inh: 4%; BLM helicase inh: -3%; RECQ1 helicase: inactive

What do the screens show for `CCN(CC)c1ccc(/C=C/C(=O)C2C(=O)C=C(C)OC2=O)cc1` (centres undefined)?
APE1 inh: inconclusive; KDM4E inh: inconclusive; TDP1 inh: 7%; BLM helicase inh: inconclusive; RECQ1 helicase: 16µM*

What do the screens show for `Cc1cccc(NC(=O)C(Cc2ccccc2)n2cccc2)c1C` (centres undefined)?
TDP1 inh: 6%; BLM helicase inh: -3%

How did Cc1ccc(NC(=O)c2cc(-c3ccco3)nc3ccccc23)cc1S(=O)(=O)N1CCOCC1 do in these assays?
L3MBTL1 inh: -8%; APE1 inh: inconclusive; KDM4E inh: 16µM*; TDP1 inh: -3%; BLM helicase inh: -19%; RECQ1 helicase: inconclusive

Results for CCOC(=O)c1ccc(NC(=O)CCc2c(C)nc3c(c(C)nn3-c3ccccc3)c2C)cc1 ?
TDP1 inh: 3%; BLM helicase inh: -3%

Results for COc1cc([N+](=O)[O-])cc(/C=N/NC(=O)c2cc(-c3ccccc3)nc3ccccc23)c1O ?
L3MBTL1 inh: -1%; APE1 inh: -9%; KDM4E inh: 22µM*; TDP1 inh: 11%; BLM helicase inh: -5%; RECQ1 helicase: 1%

What do the screens show for `O=C(/C=C/c1ccc(O)c(O)c1)O[C@H]1C[C@@](O)(C(=O)O)CC(O)C1O` (some centres undefined)?
APE1 inh: -5%; KDM4E inh: 16µM*; TDP1 inh: -10%[56.1 µM]; BLM helicase inh: 5%; RECQ1 helicase: 10%

What do the screens show for `C=CCn1c(O)c(N=NC(=O)CNC(=O)/C=C/c2ccc(OC)cc2)c2ccccc21`?
L3MBTL1 inh: -13%; APE1 inh: 0%; KDM4E inh: 3%; TDP1 inh: 1%; BLM helicase inh: -4%; RECQ1 helicase: 0%

What do the screens show for `O=C(CNc1cccc2ccccc12)N/N=C/c1cccc(Oc2ccccc2)c1`?
L3MBTL1 inh: -8%; APE1 inh: 11%; KDM4E inh: 28µM*; TDP1 inh: 7%; BLM helicase inh: -13%; RECQ1 helicase: -17%

What do the screens show for `C[C@@H]1C(NC(=O)c2ccccc2)CC2CC1C2(C)C` (some centres undefined)?
L3MBTL1 inh: 25%; APE1 inh: -10%; TDP1 inh: 10µM*; BLM helicase inh: -1%

Assay outcomes as filed in PubChem BioAssay.
